High-throughput results from PubChem BioAssay.
LmPK inhibitor – LmPK (Leishmania mexicana) enzyme inhibition | purified LmPK, Kinase-Glo ATP luminescence, 1 h | Potency, µM (top dose mostly 57.5 µM), inactives show at the top dose activity change, negative = inhibition, most hits filed as inhibitors | 290,000 compounds, 0.37% hits | AID 1721; further: potency means the concentration at half of the fitted maximal effect; on the % scale 0 is the no-effect control and ±100 the full control effect
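qHTS format; LmPK 0.1 nM; substrates PEP 0.5 mM and ADP 0.1 mM. One-hour room-temperature incubation, then coupled luciferase luminescence; 0.5 nM enzyme wells mark activation.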
Cycloheximide cs – counter-screen hit for Shiga toxin inhibitors, cycloheximide. cell reporter, cycloheximide protein synthesis inhibition counterscreen. max response, %. 300,000 compounds, 12% hits. AID 2314; in the data active means max response mostly above about 13%, no sharp cut-off; inactive means mostly below about 14%; further: read at 38.3 µM for the half of the compounds with a filed dose; 0% is about no effect
Giardia FBPA inh – inhibitors of Giardia lamblia fructose-1,6-bisphosphate aldolase; A8B2U2; purified Giardia FBPA; Potency, µM (titrated, usually from 59.6 µM), inactives show top-dose activity, negative = inhibition, hits mostly inhibitors; 290,000 compounds, 0.71% hits; further: potency means the concentration at half of the fitted maximal effect; on the % scale 0 is the no-effect control and ±100 the full control effect; nearly all actives have a fitted effect of over 55% in size
Target sequence (A8B2U2 whole entry, looked up): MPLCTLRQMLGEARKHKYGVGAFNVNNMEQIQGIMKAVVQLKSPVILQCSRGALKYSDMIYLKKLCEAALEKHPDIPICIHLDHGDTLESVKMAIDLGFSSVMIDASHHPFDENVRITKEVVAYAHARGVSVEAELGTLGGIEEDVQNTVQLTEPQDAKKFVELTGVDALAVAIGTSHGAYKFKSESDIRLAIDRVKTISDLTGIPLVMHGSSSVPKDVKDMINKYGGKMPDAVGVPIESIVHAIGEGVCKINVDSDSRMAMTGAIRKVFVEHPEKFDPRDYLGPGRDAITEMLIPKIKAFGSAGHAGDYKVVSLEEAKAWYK
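40 nM FBPA preincubated 10 min at RT with compound (up to 57.5 uM final), then substrate plus GAPDH/TPI/NAD/arsenate coupling and diaphorase/resazurin added. Fluorescence read after 20 min at RT, 525/598 nm.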
Shiga inhibitor – blocks Shiga toxin action in Vero cells; Vero cells, Shiga toxin protein synthesis inhibition reporter; inhibition, % at 38.7 µM; 290,000 compounds, 9.2% hits; AID 2315; in the data active means inhibition mostly above about 28%, no sharp cut-off; inactive means mostly below about 43%; further: 0% is about no effect
TbPYK inhibitor – blocks Trypanosoma brucei pyruvate kinase | Q57TT1 | TbPYK enzyme, Kinase-Glo Plus ATP luminescence, 45 min | Potency, µM (doses to about 76.8 µM), for inactives: top-dose activity, negative = inhibition, hits mostly inhibitors | 410,000 compounds, 0.12% hits | AID 624173; further: potency means the concentration at half of the fitted maximal effect; on the % scale 0 is the no-effect control and ±100 the full control effect; nearly all actives have a fitted effect of over 50% in size
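Glycolytic pyruvate kinase of T. brucei was incubated with substrate, test compound and 130 uM ADP for 45 minutes at room temperature. Luminescent Kinase-Glo Plus signal was measured after 10 minutes.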
Sm TGR inh – blocks Schistosoma mansoni thioredoxin glutathione reductase | 360,000 compounds, 3% hits | Potency, µM (doses to about 114 µM), for the others: top-dose activity change, negative = inhibition, usual class: inhibitors | AID 485364 | purified TGR, DTNB reduction, TNB absorbance 405 nm; further: potency means the concentration at half of the fitted maximal effect; on the % scale 0 is the no-effect control and ±100 the full control effect; nearly all actives have a fitted effect of over 60% in size
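Kinetic colorimetric format: TGR-catalysed, NADPH-driven DTNB reduction monitored via TNB absorbance. Enzyme dispensed at 20 nM; compound exposure 15 min at room temperature before reaction start.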
* = called active by the depositor; u = inconclusive; x = no result given. Shown is part of a subset that was picked to be rich in hits. Unless noted, the call rests on the fitted dose curve; in most records, active means well fitted curve in the direction sought with a large enough effect; inconclusive means small, poorly fitted or top-dose-only effect, or another doubt; inactive means no such curve, though single readings can be large; an effect the other way counts as inactive or inconclusive.

SMILES	LmPK inhibitor	Cycloheximide cs	Giardia FBPA inh	Shiga inhibitor	TbPYK inhibitor	Sm TGR inh
O=C(NCc1ccco1)c1ccccc1NS(=O)(=O)c1ccc(Cl)s1	11%	26	16%	-15	-16%	28µM*
COc1ccc2c(c1)O[C@@H](c1cccc(C(F)(F)F)c1)[C@H](OC(=O)NC1CCCC1)C2=O	x	x	1%	x	x	x
O=S(=O)(c1ccc(-c2csc(=Nc3ccc(F)cc3)n2CCCCCCO)cc1)N1CCCC1	x	x	x	x	-5%	-2%
CC(C)NC(=O)N1[C@H](c2cccs2)[C@@H](C)C(=O)[C@@H](C)[C@@H]1c1cccs1	x	x	x	x	2%	1%
O=C(COc1ccc(Cl)cc1)Nc1ccc(Cl)cc1C(=O)c1ccccc1	x	x	x	x	-6%	-6%
CCN(CC)S(=O)(=O)c1ccc2c(c1)N(CC(=O)N1CCN(c3ccc(OC)cc3)CC1)C(=O)CO2	x	x	x	x	-2%	-19%
COc1cccc(C(=O)N/N=C(\C)CC(=O)Nc2ccc(N(C)C)cc2)c1	0%	41*	-6%	57	-34%	u
Cc1ccc(-c2ccc(C(=O)Nc3ccccc3)o2)c2ccccc12	1%	36*	u	67*	1%	35µM*
Cn1c(=O)c2cc(S(=O)(=O)NC(Cc3ccccc3)C(=O)Nc3ccc(F)cc3)ccc2n(C)c1=O (stereo not drawn)	x	x	x	x	-1%	-3%
C(=C\CSc1nnnn1-c1ccccc1)/CSc1nnnn1-c1ccccc1	4%	-7	-5%	-7	-10%	-25%
COc1cccc(C(=O)C(=O)c2cccc(OC)c2OC)c1OC	x	x	x	x	-1%	x
CC(=O)Nc1ccc(NC(=O)CCc2ccc(C)o2)cc1	8%	2	x	-6	2%	-3%
CCC1CN(C(=O)N2CCC(C(=O)NCc3cc(OC)ccc3OC)CC2)c2ccccc2O1 (stereo not drawn)	x	x	x	x	-1%	2%
CCCSc1ccc2nc(-c3ccccc3)cn2c1	6.3µM*	17	-11%	12	u	-1%
CCOc1ccc(-c2c(C)nn3c(C)c(C(=O)NCc4cccc(OC)c4)cnc23)cc1OCC	x	x	x	x	-6%	-9%
Cc1ccc(NC(=O)c2cc(C(C)(C)C)nn2Cc2ccccc2)cc1	8%	12*	-4%	4	0%	2%
O=C(Nc1ccccc1N1CCCC1)c1ccc(Br)o1	-3%	9.2*	0%	21	1%	-28%
COc1ccc(CC2(CO)CCN(Cc3cccnc3)CC2)cc1	7%	38*	-13%	33	0%	4%
CCc1ccc(-c2nc(CS(=O)CC(=O)NCc3ccc4c(c3)OCO4)c(C)o2)cc1 (stereo not drawn)	-6%	2	x	2	0%	10µM*
O=S(=O)(Nc1nc2c(s1)CCCC2)c1ccc(F)cc1	1%	21*	-6%	55	1%	-10%
Cc1cc(O)c(/C=N/Nc2ccccc2Cl)c(=O)o1	-17%	22*	-13%	24	6%	u
CNC(=S)N1CCN(c2nc(-c3ccc(Cl)cc3)cs2)CC1	7%	16*	17%	21	-15%	0%
O=C(CSc1ccccn1)Nc1ccc2ccccc2c1	6%	53*	-2%	77*	x	-4%
O=C(Cn1cc2c(n1)CCCC2)Nc1ccccc1Cl	0%	-2	-2%	16	0%	4%
COC(=O)c1ccccc1NC(=O)c1ccc(COc2cccc3ccccc23)o1	0%	2	u	12	1%	56µM*
Cc1cc(Cl)ccc1OCC(=O)N1CCN(c2ncccn2)CC1	1%	-1	0%	5	1%	0%
COc1ccc(-c2ccc(-c3noc(-c4ccccc4OC)n3)c(OC)n2)cc1	7%	2	3%	-6	2%	-9%
